Each structure is given as a SMILES string.

This assay has as its system Madurella mycetomatis MM55. In words: percent growth relative to solvent control; higher = less inhibition, active = 20 or less. The note with it: 100 µM; 7 days.
Turning to `COc1ccc(-c2nnc3ccc(-c4cccc(C(C)C)c4)cn23)cc1OC`, the percent growth was 2.59% (active). Then `CN1CCN(CCCOc2ncc(Nc3ncc(-c4ccc(C(F)(F)F)c(F)c4)nc3C(N)=O)cn2)CC1`, with -0.0728% (active). The value for `c1ccc(-c2nc(NC3CCCCC3)cc(C3CC3)n2)nc1` was 2.69% (active). Take `CC(Oc1ccccc1)C(=O)Nc1nc(-c2ccccn2)cs1` (stereo not drawn): the percent growth is 1.36% (active).

`O=C(Nc1ccc(C(F)(F)F)c(C(F)(F)F)c1)c1cc(Cl)ccc1O`: the percent growth is -2.39% (active). The value for `c1ccc(Oc2ccc(-c3cc(CN4CCOCC4)[nH]n3)cc2)cc1` was 3.77% (active). Then `O=C(Nc1cccc(Cl)c1)c1cnc(N2CCN(c3ccncc3)CC2)c(Cl)c1`, with 6.08% (active); and `Cc1cc(NCC(C)C)c2n[nH]c(-c3ccccc3)c2n1`, with -1.5% (active). The value for `O=C(Nc1cccc(-c2ccc(NCCCN3CCCC3)nc2)c1)c1ccccc1` was -1.11% (active); that for `CCc1c(C)nc(-n2nc(C)cc2NC(=O)c2ccccc2SC)[nH]c1=O` was 2.44% (active); that for `NCCN(C(=O)c1ccc(Cl)cc1Cl)c1ccc(OCc2ccc(Cl)cc2)cc1` was 4.52% (active). For `Oc1c(I)cc(I)c2cccnc12`, the percent growth was -2.46% (active). The value for `CC(C)(C)C1CCC(CC2=C(O)C(=O)c3ccccc3C2=O)CC1` (stereo not drawn) was -0.835% (active); that for `COc1ccc(C2=NN(C3CCCCCC3)C(=O)[C@@H]3CC=CC[C@H]23)cc1OCCCCOc1ccc(-c2nn[nH]n2)cc1` was -1.09% (active). The value for `O=C(Nc1nc(-c2ccccn2)cs1)c1cncn1-c1ccccc1` was 1.78% (active); that for `FC(F)(F)c1cc(NCCc2ccccc2)nc(-c2ccccn2)n1` was -0.699% (active); that for `N#CCN(CCCCN1CCN(c2ccc(F)cc2)CC1)C(=O)OCc1ccccc1` was 1.57% (active). Then `CC(C)(C)n1nc(Cc2ccc(F)c(Cl)c2)c2c(N)ncnc21`, with 1.18% (active); and `Cc1cc(C)nc(-n2nc(C)cc2Nc2ccccc2)n1`, with -0.531% (active). For `COc1ccc(C2=NN(C3CCCCCC3)C(=O)C2(C)C)cc1OCCCCOc1ccc(-c2nn[nH]n2)cc1`, the percent growth is 0.849% (active). For `CCCCc1ccc(C(=O)Nc2nccc3ccccc23)nc1`, the percent growth was -1.16% (active).

As for `CC(C)(C)c1ccc(N[C@@H]2CCCC[C@H]2NC(=O)c2ccco2)cc1`, the percent growth was -1.4% (active). In the case of `COc1ccc(CN2CCOc3ccc(C(C)(O)CN(C)C)cc3C2)cc1C` (stereo not drawn), the percent growth was 2.42% (active). The value for `CC(C)(C)n1nc(-c2ccccc2)c2c(N)ncnc21` was 10.4% (active).

For `CCOc1ccc2cc(-c3nn(CC4CCN(C)CC4)c4ncnc(N)c34)ccc2c1`, the percent growth is -3.52% (active).

Take `COc1ccc(C(=N)N)cc1-c1cn(-c2ccc(C(=N)N)cc2)nn1`: the percent growth was -3.41% (active).

Take `Cn1c(=O)c2c(S(C)(=O)=O)snc2n(C)c1=O`: the percent growth was -0.615% (active).

Turning to `Cc1cccc(-c2nc(Nc3ccncn3)c3sccc3n2)n1`, the percent growth was 1.77% (active). The value for `COc1cccc(-c2nc3c(N4CCCC4)cccc3n2CC2CCCN2)n1` (stereo not drawn) was -0.727% (active); that for `Cc1nc(-c2ccccn2)nc(N2CCC(Cc3ccccc3)C2)c1Cl` (stereo not drawn) was 6.94% (active).

Regarding `Brc1cncc(-c2cc(NCCCn3ccnc3)nc(-c3ccccc3)n2)c1`, the percent growth is -0.251% (active). The value for `c1ccc2c(c1)CN(CC1CC1)CC1(CCN(Cc3c[nH]c4cnccc34)CC1)O2` was 5.33% (active). With `c1ccc(Oc2ccc(-c3cc(C4CCOCC4)[nH]n3)cc2)cc1`, the percent growth was 4.02% (active).

For the molecule `CCCCOC(=O)Nc1cc2nc(C3CCCCC3)[nH]c2cc1N1CCCC1`, the percent growth was 7.67% (active). Consider `COc1ccc(-c2onc(C(F)(F)F)c2-c2ccc(Cl)cc2)c(O)c1`, for which the percent growth was 3.39% (active). `CCc1ccc(S(=O)(=O)Nc2cc(CN3CCN(CCC(C)C)CC3)ccc2C)cc1`: the percent growth was -0.809% (active). For `CCCn1c(NC(=O)c2ccc3ccccc3n2)nc2ccccc21`, the percent growth is -3.5% (active). Then `Cc1cc(NCCc2ccccc2)nc(NC(=N)Nc2ccc(Cl)cc2)n1`, with -1.87% (active).

The record behind these values is the supplement of paper PMC5940239.
